Measured values as given in the supplement of paper PMC10849652.
Targets with a hit are over-represented here; the source holds about 8,800 in all. About 0.5% of all pairs of compound and target were hits.

Columns and labels:
Experiment in all cases: log2 fold change, soluble protein after heating vs DMSO (PISA); higher = thermal stabilisation; K562 lysate, 10 uM; active = over 0.2 and 3.5 SD of the protein, either way, in both replicates (recomputed)
[1] = compound: CN1CC[C@H](c2c(O)cc(O)c3c(=O)cc(-c4ccccc4Cl)oc23)[C@H](O)C1 [alvocidib]
Summary of the method: (§1)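 Soluble protein was defined as the supernatant remaining after 21,000xg for 90 min, following pooling of heated aliquots and adjustment to 0.5% NP-40 at 4°C. Before that, crude K562 extract at 1 mg/mL protein in PBS pH 7.4 with 1 mM MgCl2 was treated with 10 μM compound for 30 min and heated for 3 min across 48°C-58°C. Quantification used TMTpro 16plex LC-MS/MS with channel sums equalised, and values are log-two fold changes in thermal stability relative to solvent controls from duplicates.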

[2] = compound: CN1CCc2c(c3ccccc3n2Cc2ccc(C(=O)NO)cc2)C1 [Tubastatin A]
Summary of the method: as §1

[3] = compound: CNC(=O)C1=CC=CC=C1NC2=NC(=NC=C2Cl)NC3=C(C=C(C=C3)N4CCOCC4)OC
Summary of the method: as §1

[4] = compound: CNC(=O)c1ccc(Nc2ncc(C(F)(F)F)c(NCc3nccnc3N(C)S(C)(=O)=O)n2)cc1 [defactinib]
Summary of the method: as §1

[5] = compound: CNc1nc(-c2ccc3c(N)n[nH]c3c2)cc(N2C[C@@H](C(=O)NC3CCCCC3)CC[C@H]2C)n1
Summary of the method: as §1

[6] = compound: COC(=O)N[C@@H](C)CNc1nccc(-c2cn(C(C)C)nc2-c2cc(Cl)cc(NS(C)(=O)=O)c2F)n1 [encorafenib]
Summary of the method: as §1

[7] = compound: COC(=O)[C@H](CCSC)NC(=O)C1=C(C=C(C=C1)NC[C@H](CS)N)C2=CC=CC=C2
Summary of the method: as §1

[8] = compound: COc1cc(Nc2ncc3c(n2)-c2ccc(Cl)cc2C(c2c(F)cccc2OC)=NC3)ccc1C(=O)O [alisertib]
Summary of the method: as §1

[9] = compound: COc1cc2nc(-c3cc(F)ccc3O)nc(N[C@@H]3CNC[C@H]3C(C)(C)O)c2cc1OC
Summary of the method: as §1

[10] = compound: COc1cc2ncnc(Nc3ccc(F)c(Cl)c3)c2cc1OCCCN1CCOCC1 [gefitinib]
Summary of the method: as §1

[11] = compound: CS(=O)(=O)CCNCc1ccc(-c2ccc3ncnc(Nc4ccc(OCc5cccc(F)c5)c(Cl)c4)c3c2)o1 [lapatinib]
Summary of the method: as §1

[12] = compound: CS(=O)(=O)N1CCN(Cc2cc3nc(-c4cccc5[nH]ncc45)nc(N4CCOCC4)c3s2)CC1 [pictilisib]
Summary of the method: as §1

[13] = compound: C[C@@H](Oc1cc(-c2cnn(C3CCNCC3)c2)cnc1N)c1c(Cl)ccc(F)c1Cl [crizotinib]
Summary of the method: as §1

[14] = compound: C[C@H](C1=CC=C(C=C1)C(=O)NC2=C3C=CNC3=NC=C2)N
Summary of the method: as §1

[15] = compound: C[C@H](Nc1ncnc2nc[nH]c12)c1cc2cccc(Cl)c2c(=O)n1-c1ccccc1 [duvelisib]
Summary of the method: as §1

[16] = compound: Cc1cc(Nc2cc(CN3CCOCC3)c3nc(C)c(Cc4ccc(Cl)cc4F)n3n2)n[nH]1 [gandotinib]
Summary of the method: as §1

[17] = compound: Cc1cc(Nc2cc(N3CCN(C)CC3)nc(Sc3ccc(NC(=O)C4CC4)cc3)n2)n[nH]1 [tozasertib]
Summary of the method: as §1

[18] = compound: Cc1ccc(-n2nc(C(C)(C)C)cc2NC(=O)Nc2ccc(OCCN3CCOCC3)c3ccccc23)cc1 [doramapimod]
Summary of the method: as §1

[19] = compound: Cc1ccc(NC(=O)c2ccc(CN3CC[C@H](N(C)C)C3)c(C(F)(F)F)c2)cc1Nc1nccc(-c2cncnc2)n1 [bafetinib]
Summary of the method: as §1

[20] = compound: Cc1cccc(CC(=O)N2CCc3c2ccc(-c2cn(C)c4ncnc(N)c24)c3F)n1
Summary of the method: as §1

Measured: log2 fold change

PRPH isoform 2 (UniProt P41219)
Chain of UniProt P41219 (P41219 whole entry, looked up): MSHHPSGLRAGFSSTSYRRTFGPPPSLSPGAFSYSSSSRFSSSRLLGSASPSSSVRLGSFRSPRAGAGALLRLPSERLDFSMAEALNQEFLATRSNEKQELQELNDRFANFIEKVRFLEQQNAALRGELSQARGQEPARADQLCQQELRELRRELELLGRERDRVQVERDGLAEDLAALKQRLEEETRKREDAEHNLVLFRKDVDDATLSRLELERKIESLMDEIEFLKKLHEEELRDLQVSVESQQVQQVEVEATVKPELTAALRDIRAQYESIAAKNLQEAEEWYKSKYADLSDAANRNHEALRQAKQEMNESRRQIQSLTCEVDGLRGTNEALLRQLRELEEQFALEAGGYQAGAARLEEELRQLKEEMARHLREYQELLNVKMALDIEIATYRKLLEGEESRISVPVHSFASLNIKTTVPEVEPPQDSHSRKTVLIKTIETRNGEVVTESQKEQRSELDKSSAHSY
inactive: [1] 0.062 | [2] 0.021 | [3] -0.049 | [4] -0.081 | [5] -0.133 | [6] -0.023 | [7] -0.178 | [8] -0.012 | [9] -0.028 | [10] 0.014 | [11] 0.082 | [12] 0.131 | [13] 0.05 | [14] 0.03 | [15] 0.051 | [16] -0.08 | [17] 0.096 | [18] -0.015 | [19] 0.025 | [20] 0.001

PIK3CB (UniProt P42338)
active: [12] 0.497 | [15] 0.645
inactive: [1] -0.002 | [2] -0.123 | [3] 0.056 | [4] -0.044 | [5] -0.013 | [6] -0.02 | [7] -0.126 | [8] -0.01 | [9] -0.011 | [10] -0.019 | [11] -0.007 | [13] -0.068 | [14] 0.022 | [16] 0.096 | [17] 0.017 | [18] -0.006 | [19] -0.034 | [20] 0.012

PCBP2 isoform 3 (UniProt Q15366)
Chain of UniProt Q15366 (Q15366 whole entry, looked up): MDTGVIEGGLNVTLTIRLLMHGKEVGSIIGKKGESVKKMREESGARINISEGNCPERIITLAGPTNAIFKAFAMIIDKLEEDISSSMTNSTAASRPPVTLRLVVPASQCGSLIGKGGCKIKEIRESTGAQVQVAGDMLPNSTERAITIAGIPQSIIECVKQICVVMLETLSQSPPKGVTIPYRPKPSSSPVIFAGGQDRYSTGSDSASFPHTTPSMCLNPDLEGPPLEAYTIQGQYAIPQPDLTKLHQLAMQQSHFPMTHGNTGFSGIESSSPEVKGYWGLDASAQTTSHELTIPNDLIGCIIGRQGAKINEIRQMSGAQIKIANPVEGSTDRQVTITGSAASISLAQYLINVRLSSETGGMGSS
inactive: [1] 0.038 | [2] -0.074 | [3] 0.017 | [4] 0.006 | [5] -0.075 | [6] 0.049 | [7] -0.048 | [8] -0.001 | [9] -0.006 | [10] -0.009 | [11] -0.013 | [12] -0.008 | [13] 0.079 | [14] -0.005 | [15] -0.015 | [16] -0.023 | [17] 0.014 | [18] 0.012 | [19] 0.002 | [20] -0.042

PSTPIP2 (UniProt Q9H939)
Chain of UniProt Q9H939 (Q9H939 whole entry, looked up): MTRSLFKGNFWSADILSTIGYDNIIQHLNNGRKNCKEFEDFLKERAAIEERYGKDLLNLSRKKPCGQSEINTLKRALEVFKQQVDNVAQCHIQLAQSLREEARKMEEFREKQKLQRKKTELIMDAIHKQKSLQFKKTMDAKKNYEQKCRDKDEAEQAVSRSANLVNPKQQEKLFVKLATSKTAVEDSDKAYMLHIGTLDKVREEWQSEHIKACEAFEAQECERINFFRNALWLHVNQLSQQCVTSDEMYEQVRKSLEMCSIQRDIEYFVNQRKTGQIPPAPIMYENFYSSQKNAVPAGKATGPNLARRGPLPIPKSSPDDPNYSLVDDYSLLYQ
inactive: [1] -0.006 | [2] -0.04 | [3] 0.031 | [4] -0.016 | [5] 0.026 | [6] 0.023 | [7] 0.002 | [8] -0.052 | [9] -0.03 | [10] -0.028 | [11] 0.009 | [12] 0.019 | [13] -0.047 | [14] 0.062 | [15] -0.023 | [16] -0.095 | [17] 0.012 | [18] 0.002 | [19] -0.014 | [20] -0.027

PHKA1 (UniProt P46020)
inactive: [1] 0.047 | [2] -0.073 | [3] 0.168 | [4] 0.08 | [5] -0.029 | [6] 0.004 | [7] 0.065 | [8] -0.014 | [9] 0.084 | [10] 0.041 | [11] -0.117 | [12] -0.003 | [13] -0.001 | [14] -0.042 | [15] -0.044 | [16] 0.069 | [17] 0.009 | [18] 0.024 | [19] 0.051 | [20] -0.047

PFDN2 (UniProt Q9UHV9)
Chain of UniProt Q9UHV9 (Q9UHV9 whole entry, looked up): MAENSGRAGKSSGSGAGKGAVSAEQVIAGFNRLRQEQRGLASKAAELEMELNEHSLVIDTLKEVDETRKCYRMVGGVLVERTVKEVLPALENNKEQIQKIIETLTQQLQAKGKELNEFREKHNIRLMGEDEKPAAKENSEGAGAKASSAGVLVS
active: [14] 0.365
inactive: [1] 0.063 | [2] 0.01 | [3] -0.035 | [4] 0.026 | [5] -0.012 | [6] 0.05 | [7] -0.025 | [8] 0.033 | [9] 0.007 | [10] 0.012 | [11] -0.001 | [12] -0.017 | [13] 0.054 | [15] 0 | [16] -0.1 | [17] 0.053 | [18] 0.005 | [19] -0.064 | [20] -0.13

PHKG2 (UniProt P15735)
inactive: [1] 0.107 | [2] -0.044 | [3] 0.268 | [4] 0.001 | [5] 0.033 | [6] -0.039 | [7] 0.056 | [8] -0.045 | [9] 0.192 | [10] 0.03 | [11] -0.07 | [12] -0.069 | [13] 0.166 | [14] 0 | [15] -0.008 | [16] 0.061 | [17] -0.051 | [18] 0.031 | [19] 0.015 | [20] -0.107

POLR2F (UniProt P61218)
inactive: [1] 0.272 | [2] -0.07 | [3] 0.031 | [4] 0.085 | [5] 0.2 | [6] -0.036 | [7] -0.02 | [8] 0.065 | [9] 0.003 | [10] -0.097 | [11] 0.036 | [12] -0.062 | [13] -0.024 | [15] -0.018 | [16] -0.166 | [17] 0.156 | [18] 0.025 | [19] -0.076 | [20] -0.189
active: [14] 1.12

PTS (UniProt Q03393)
Chain of UniProt Q03393 (Q03393 whole entry, looked up): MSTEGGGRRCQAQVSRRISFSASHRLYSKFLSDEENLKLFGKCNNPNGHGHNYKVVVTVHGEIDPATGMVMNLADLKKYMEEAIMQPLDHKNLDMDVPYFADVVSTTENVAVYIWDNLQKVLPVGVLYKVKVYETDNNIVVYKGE
inactive: [1] -0.055 | [2] -0.007 | [3] 0.043 | [4] -0.059 | [5] 0.015 | [6] 0.1 | [7] -0.022 | [8] -0.009 | [9] 0.016 | [10] 0.121 | [11] -0.018 | [12] 0.008 | [13] 0.051 | [14] -0.024 | [15] 0.051 | [16] -0.039 | [17] 0.031 | [18] -0.069 | [19] 0 | [20] 0.05

PPT2 isoform 3 (UniProt Q9UMR5)
Chain of UniProt Q9UMR5 (Q9UMR5 whole entry, looked up): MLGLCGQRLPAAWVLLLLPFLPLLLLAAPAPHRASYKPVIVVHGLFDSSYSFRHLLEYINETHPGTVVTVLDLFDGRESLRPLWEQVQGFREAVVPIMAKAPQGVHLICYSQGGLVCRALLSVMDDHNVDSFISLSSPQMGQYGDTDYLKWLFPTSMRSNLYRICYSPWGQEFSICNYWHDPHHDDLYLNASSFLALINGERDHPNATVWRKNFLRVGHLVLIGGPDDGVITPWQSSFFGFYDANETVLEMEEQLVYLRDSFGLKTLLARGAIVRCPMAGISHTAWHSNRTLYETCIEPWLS
inactive: [1] -0.051 | [2] 0.014 | [3] -0.005 | [4] -0.067 | [5] 0 | [6] -0.014 | [7] 0.059 | [8] 0.013 | [9] 0.015 | [10] 0.031 | [11] -0.053 | [12] -0.032 | [13] 0.035 | [14] 0.058 | [15] 0.06 | [16] 0.016 | [17] 0.004 | [18] 0 | [19] 0.005 | [20] -0.05

PDCD6IP isoform 2 (UniProt Q8WUM4)
Chain of UniProt Q8WUM4 (Q8WUM4 whole entry, looked up): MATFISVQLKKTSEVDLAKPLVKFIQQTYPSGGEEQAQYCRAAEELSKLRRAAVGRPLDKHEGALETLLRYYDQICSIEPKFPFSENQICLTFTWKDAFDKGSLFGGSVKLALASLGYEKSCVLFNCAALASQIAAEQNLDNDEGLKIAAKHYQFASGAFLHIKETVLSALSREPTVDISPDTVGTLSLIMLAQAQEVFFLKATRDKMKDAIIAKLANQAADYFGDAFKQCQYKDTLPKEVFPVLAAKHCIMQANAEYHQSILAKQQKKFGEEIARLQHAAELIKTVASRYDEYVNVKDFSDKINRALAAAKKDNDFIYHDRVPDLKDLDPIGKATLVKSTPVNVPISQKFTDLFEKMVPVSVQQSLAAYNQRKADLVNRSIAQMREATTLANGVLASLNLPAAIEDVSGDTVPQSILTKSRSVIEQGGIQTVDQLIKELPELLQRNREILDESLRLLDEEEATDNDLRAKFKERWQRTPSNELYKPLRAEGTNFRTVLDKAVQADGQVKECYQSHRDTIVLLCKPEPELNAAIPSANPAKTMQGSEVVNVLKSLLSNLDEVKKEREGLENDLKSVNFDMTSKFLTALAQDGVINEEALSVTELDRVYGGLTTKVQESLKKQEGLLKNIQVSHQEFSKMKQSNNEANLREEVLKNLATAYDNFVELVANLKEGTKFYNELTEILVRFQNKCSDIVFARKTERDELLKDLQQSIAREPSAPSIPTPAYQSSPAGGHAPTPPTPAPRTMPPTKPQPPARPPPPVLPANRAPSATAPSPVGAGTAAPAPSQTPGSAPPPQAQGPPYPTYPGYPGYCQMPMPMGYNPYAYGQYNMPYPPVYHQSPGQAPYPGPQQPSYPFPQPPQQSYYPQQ
inactive: [1] 0.033 | [2] -0.088 | [3] -0.005 | [4] -0.022 | [5] -0.02 | [6] -0.01 | [7] 0.188 | [8] 0.014 | [9] 0.003 | [10] -0.003 | [11] 0 | [12] -0.015 | [13] -0.015 | [14] 0.071 | [15] -0.009 | [16] -0.09 | [17] 0.024 | [18] -0.008 | [19] -0.006 | [20] -0.019

PIP4K2C (UniProt Q8TBX8)
active: [1] 0.47 | [19] 0.664
inactive: [2] 0.022 | [3] 0.125 | [4] 0.092 | [5] -0.07 | [6] 0.139 | [7] -0.085 | [8] 0.013 | [9] 0.104 | [10] 0.083 | [11] -0.043 | [12] 0.063 | [13] -0.036 | [14] -0.128 | [15] 0.033 | [16] 0.109 | [17] -0.06 | [18] 0.006 | [20] -0.032

POGK (UniProt Q9P215)
Chain of UniProt Q9P215 (Q9P215 whole entry, looked up): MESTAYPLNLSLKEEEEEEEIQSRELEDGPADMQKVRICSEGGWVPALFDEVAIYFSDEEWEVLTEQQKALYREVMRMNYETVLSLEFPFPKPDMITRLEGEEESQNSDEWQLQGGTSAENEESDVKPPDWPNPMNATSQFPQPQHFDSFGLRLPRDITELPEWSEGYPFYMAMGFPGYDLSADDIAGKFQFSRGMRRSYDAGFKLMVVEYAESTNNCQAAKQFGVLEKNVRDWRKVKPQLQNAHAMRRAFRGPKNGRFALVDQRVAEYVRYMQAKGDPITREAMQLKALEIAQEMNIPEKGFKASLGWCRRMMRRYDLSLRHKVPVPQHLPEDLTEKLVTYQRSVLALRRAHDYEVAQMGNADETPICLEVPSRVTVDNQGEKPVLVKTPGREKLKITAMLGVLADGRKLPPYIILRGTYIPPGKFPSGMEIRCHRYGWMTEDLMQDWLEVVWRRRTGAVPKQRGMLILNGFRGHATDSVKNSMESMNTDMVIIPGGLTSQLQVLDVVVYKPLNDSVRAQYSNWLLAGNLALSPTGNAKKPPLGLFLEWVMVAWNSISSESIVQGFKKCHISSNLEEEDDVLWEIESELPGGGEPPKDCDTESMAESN
inactive: [1] -0.015 | [2] -0.011 | [3] 0.001 | [4] 0.059 | [5] -0.02 | [6] -0.052 | [7] 0.028 | [8] 0.071 | [9] -0.012 | [10] -0.013 | [11] -0.055 | [12] -0.026 | [13] 0.022 | [15] 0.01 | [16] 0.095 | [17] -0.101 | [18] 0.111 | [19] -0.109 | [20] 0.142
active: [14] -0.384

POLD3 (UniProt Q15054)
Chain of UniProt Q15054 (Q15054 whole entry, looked up): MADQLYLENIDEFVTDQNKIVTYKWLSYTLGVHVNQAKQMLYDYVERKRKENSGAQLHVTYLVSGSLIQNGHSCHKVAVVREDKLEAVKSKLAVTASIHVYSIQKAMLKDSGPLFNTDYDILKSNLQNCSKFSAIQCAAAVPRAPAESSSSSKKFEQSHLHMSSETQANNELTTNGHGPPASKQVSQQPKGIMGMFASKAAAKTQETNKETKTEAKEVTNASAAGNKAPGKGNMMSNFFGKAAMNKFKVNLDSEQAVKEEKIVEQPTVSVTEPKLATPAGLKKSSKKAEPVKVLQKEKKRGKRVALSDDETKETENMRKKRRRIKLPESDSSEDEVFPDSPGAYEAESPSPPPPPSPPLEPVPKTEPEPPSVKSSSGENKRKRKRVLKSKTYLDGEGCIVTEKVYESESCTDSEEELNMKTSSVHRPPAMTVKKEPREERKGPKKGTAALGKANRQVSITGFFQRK
inactive: [1] 0.041 | [2] -0.032 | [3] 0.099 | [4] -0.033 | [5] -0.03 | [6] 0.021 | [7] 0.048 | [8] -0.025 | [9] 0.007 | [10] -0.018 | [11] 0.03 | [12] -0.046 | [13] -0.056 | [14] 0.022 | [15] -0.033 | [16] -0.079 | [17] 0.021 | [18] 0.001 | [19] -0.031 | [20] -0.038

PRIM1 (UniProt P49642)
inactive: [1] 0 | [2] -0.11 | [3] 0.023 | [4] -0.012 | [5] 0.033 | [6] 0.052 | [7] 0.041 | [8] -0.054 | [9] -0.019 | [10] -0.008 | [11] -0.02 | [12] 0.023 | [13] -0.064 | [14] 0.024 | [15] 0.004 | [16] -0.099 | [17] 0.027 | [18] -0.022 | [19] -0.077 | [20] 0.007

PPFIA2 (UniProt O75334)
Chain of UniProt O75334 (O75334 whole entry, looked up): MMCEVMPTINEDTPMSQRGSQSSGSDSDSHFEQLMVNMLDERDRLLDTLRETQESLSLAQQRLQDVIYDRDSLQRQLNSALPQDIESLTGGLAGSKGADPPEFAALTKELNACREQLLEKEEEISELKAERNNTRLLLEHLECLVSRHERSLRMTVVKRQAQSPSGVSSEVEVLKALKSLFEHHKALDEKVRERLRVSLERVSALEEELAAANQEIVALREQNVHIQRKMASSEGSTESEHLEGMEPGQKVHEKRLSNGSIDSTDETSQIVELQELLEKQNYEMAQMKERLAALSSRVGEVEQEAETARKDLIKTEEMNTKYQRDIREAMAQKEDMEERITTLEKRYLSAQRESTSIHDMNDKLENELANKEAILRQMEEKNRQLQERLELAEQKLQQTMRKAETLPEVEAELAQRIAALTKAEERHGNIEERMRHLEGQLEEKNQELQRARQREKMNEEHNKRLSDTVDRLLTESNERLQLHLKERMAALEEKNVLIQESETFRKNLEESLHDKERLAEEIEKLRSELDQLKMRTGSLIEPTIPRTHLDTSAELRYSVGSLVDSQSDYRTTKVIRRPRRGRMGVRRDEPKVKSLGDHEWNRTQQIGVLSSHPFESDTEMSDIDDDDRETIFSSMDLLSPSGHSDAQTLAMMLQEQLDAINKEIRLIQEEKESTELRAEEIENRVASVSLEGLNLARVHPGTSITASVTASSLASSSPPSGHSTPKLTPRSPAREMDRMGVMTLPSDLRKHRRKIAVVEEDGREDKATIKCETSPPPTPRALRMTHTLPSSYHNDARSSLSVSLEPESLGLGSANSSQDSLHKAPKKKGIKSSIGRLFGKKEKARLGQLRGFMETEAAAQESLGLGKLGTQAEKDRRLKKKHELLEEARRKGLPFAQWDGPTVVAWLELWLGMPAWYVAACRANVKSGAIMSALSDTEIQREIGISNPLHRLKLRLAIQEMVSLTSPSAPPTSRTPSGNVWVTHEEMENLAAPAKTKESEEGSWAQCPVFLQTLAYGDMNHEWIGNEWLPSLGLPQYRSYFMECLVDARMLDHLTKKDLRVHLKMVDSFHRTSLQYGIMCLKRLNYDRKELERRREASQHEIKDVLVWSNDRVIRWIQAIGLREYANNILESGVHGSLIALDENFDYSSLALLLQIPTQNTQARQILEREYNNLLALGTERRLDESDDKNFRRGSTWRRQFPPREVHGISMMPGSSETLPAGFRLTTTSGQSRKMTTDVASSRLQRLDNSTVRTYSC
active: [14] -0.244
inactive: [1] -0.107 | [2] 0.021 | [3] 0.022 | [4] -0.011 | [5] -0.026 | [6] -0.082 | [7] -0.029 | [8] -0.007 | [9] 0.012 | [10] 0.057 | [11] -0.014 | [12] 0.031 | [13] -0.212 | [15] 0.001 | [16] 0.139 | [17] -0.028 | [18] 0.023 | [19] 0.019 | [20] 0.147
